High-throughput results deposited in PubChem by National Center for Advancing Translational Sciences (NCATS).
ALDH1A1 inh-1 = inhibitors of human aldehyde dehydrogenase 1A1; P00352; Purified ALDH1A1, NADH fluorescence, propionaldehyde substrate; Potency, µM (top dose mostly 75.3 µM), hits mostly inhibitors; 220,000 tested, 7.3% active; AID 1030; active means well fitted inhibition curve with a large enough effect, not every such curve was filed as active; inconclusive means small, poorly fitted or top-dose-only effect, or another doubt; inactive means no such curve, though single readings can be large or run the other way
HPGD inh = inhibitors of human 15-hydroxyprostaglandin dehydrogenase (HPGD). P15428. purified HPGD, NADH fluorescence kinetic, PGE2 substrate. Potency, µM, actives largely listed as inhibitors. 150,000 tested, 4.3% active. AID 894; active means well fitted inhibition curve with a large enough effect, not every such curve was filed as active; inconclusive means small, poorly fitted or top-dose-only effect, or another doubt; inactive means no such curve, though single readings can be large or run the other way
Target sequence (P15428 whole entry, looked up): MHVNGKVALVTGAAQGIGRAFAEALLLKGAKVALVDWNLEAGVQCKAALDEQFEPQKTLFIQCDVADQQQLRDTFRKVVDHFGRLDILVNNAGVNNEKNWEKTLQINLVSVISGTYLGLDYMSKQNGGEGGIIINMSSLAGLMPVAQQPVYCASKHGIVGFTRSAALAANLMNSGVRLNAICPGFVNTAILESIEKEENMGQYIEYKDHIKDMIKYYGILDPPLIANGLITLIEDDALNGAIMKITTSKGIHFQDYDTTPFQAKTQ
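NADH formation kinetics: reaction with 30 uM PGE2 and 1 mM NAD+ (final), 20 nM enzyme, Tris-HCl pH 8 with Tween 20, after 15 min compound preincubation at room temperature. Fluorescence change, last versus first of five reads.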
PNC inhibitor = perinucleolar compartment assembly inhibition; activity change (PNC), negative = inhibition, % at 10 µM; 140,000 tested, 3.1% active; PC3M PTB-GFP, PNC prevalence imaging, 16 h; active compounds read low;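 active means readout at or below -70, meaning at least 70% loss of cells showing the perinucleolar compartment, a nuclear body marking cancer cells; inconclusive means readout between -30 and a set limit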
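Compounds are pinned in duplicate onto adhered PC3M cells stably expressing GFP-tagged PTB and incubated 16 h at 37 C. Cells are then fixed, nuclei stained with Hoechst, and PNC-positive cells counted.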
HPGD inh cf = confirmation of human HPGD inhibitors; shares compounds with HPGD inh; Potency, µM (series often up to 57.1 µM), actives largely listed as inhibitors; recombinant HPGD, NADH fluorescence, PGE2 substrate; 90 tested, 90% active
ALDH1A1 inh-2 = Blocks ALDH1A1 NADH production, follow-up; shares compounds with ALDH1A1 inh-1; purified ALDH1A1, NADH fluorescence, propionaldehyde/NAD+; Potency, µM (series often up to 57.1 µM), hits mostly inhibitors; 90 tested, 90% active
A number is an active result; - = inactive; ? = inconclusive; . = no result given; [ ] = remark or other dose. Compounds with a hit are over-represented: about 11% of the library has one in this group of screens. Unless noted, the call rests on the fitted dose curve.

SMILES | ALDH1A1 inh-1 | HPGD inh | PNC inhibitor | ALDH1A1 inh-2 | others
O=C(Nc1cccc(-c2ccc3nncn3n2)c1)c1ccco1 | - | . | . | .
O=C(N[C@@H](Cc1ccccc1)C(=O)CCl)OCc1ccccc1 | 0.35µM | 11µM | . | 0.25µM
C[C@@H]1C[C@H](OC(=O)c2ccccc2O)CC(C)(C)C1 | - | - | . | .
COC(=O)CSc1nc(C)cc(C(F)(F)F)c1C#N | - | - | - | .
COc1ccccc1NC(=O)CN1CCN(CC(=O)Nc2ccc3c(c2)OCCO3)CC1 | 3.5µM | - | - | 3.2µM
OCC1OC(C#Cc2ccccc2)C=CC1O (configuration not stated) | -[13.5 µM] | . | . | .
COc1ccc(CNC(=O)C(c2ccco2)N(Cc2cccs2)C(=O)Cc2cccs2)cc1 (configuration not stated) | 0.63µM | - | - | 1.3µM
COc1ccc(NC(=O)c2nc3nc(C)cc(C(F)F)n3n2)cc1OC | - | - | ? | .
O=C(NCCc1ccc(Cl)cc1)C1CCC(CNc2c(N3CCCCC3)c(=O)c2=O)CC1 (configuration not stated) | - | - | - | . | HPGD inh cf=17.8µM
Cc1ccccc1NC(=O)C1CC(=O)N(Cc2ccccc2)C1 (configuration not stated) | - | . | . | .
COc1ccc(NC(=O)c2ccccc2-c2ccccc2)c(C)c1 | - | . | . | .
Cc1cc(NC(=O)NC2CC(=O)N(c3ccc4c(c3)OCCO4)C2)no1 (configuration not stated) | - | . | . | .
COc1ccc(-c2cc(=O)c3c(O)c(OC)c(OC)c(OC)c3o2)cc1 | 0.11µM | - | . | 0.63µM
CSCCC(NS(=O)(=O)c1ccc(Cl)c(Cl)c1)C(=O)O (configuration not stated) | - | . | . | .
CCOC(=O)N1CCN(Cc2nc3c(c(=O)n(C)c(=O)n3C)n2Cc2ccccc2C)CC1 | 0.25µM | - | - | 0.35µM
Cc1cnc(CNc2ccnc(-c3ccccc3Cl)n2)cn1 | - | - | . | .
Cc1ccc(CNC(=O)Cc2ccc(-n3cccc3)cc2)cc1 | - | - | - | .
CCCCCCOC1(c2ccccc2)OC(=O)c2ccccc21 (configuration not stated) | - | - | - | .
Cc1ccsc1/C=N/NC(=O)C1C(=O)NCC1c1ccccc1 (configuration not stated) | - | . | . | .
O=C(Cc1cccs1)Nc1nnc(SCc2ccc(C(F)(F)F)cc2)s1 | - | - | ? | .
Nc1nnc(CC(=O)Nc2ccccc2)s1 | - | . | . | .
COC(=O)c1ccc(CO/N=C(\NC(C)=O)c2nonc2NC(C)=O)cc1 | - | - | - | .
COc1ccccc1NC(=O)c1ccc(NC(=O)Cc2n[nH]c(=O)c3ccccc23)cc1 | - | . | . | .
COc1cc(S(=O)(=O)Nc2ccc(C)cc2)ccc1N=Cc1c(C)c(C#N)c(=O)n(C)c1O | - | . | . | .
COc1cccc(O)c1O | 0.45µM | 16µM | . | 1.6µM
SMILES | ALDH1A1 inh-1 | HPGD inh | PNC inhibitor | ALDH1A1 inh-2 | others
COc1ccc(OCCSc2nc3ccccc3n2CC(=O)O)cc1 | - | - | ? | .
COCCNc1nnnc2c1sc1nc(N3CCOCC3)c3c(c12)CCCC3 | - | . | . | .
COc1ccc(CCN(C)CCCN2CC(c3ccccc3)CC2=O)cc1OC (configuration not stated) | - | . | . | .
COc1cccc2cc(C(=O)OCC(=O)NCc3ccc4c(c3)OCO4)c(=O)oc12 | - | . | . | .
CC[C@H](C)[C@H](NC(=O)OCC1c2ccccc2-c2ccccc21)C(=O)O | 0.45µM | - | . | 1µM
COc1ccc(O[C@H]2C=C[C@@H](c3ccccc3)O[C@H]2COC(=O)CC/C(C)=N\OC[C@@H](O)[C@H]2O[C@H]3OC(C)(C)O[C@H]3[C@@H]2O)cc1 | -[13.5 µM] | . | . | .
O=C(O)c1ccc([N+](=O)[O-])c(P(=O)(O)O)c1 | -[13.5 µM] | - | . | .
Cc1ccc(Sc2nc3c(c(=O)[nH]c(=O)n3C)n2CCc2ccccc2)cc1 | 0.63µM | - | - | 0.89µM
CN(C)CCCN1C(=O)C2CCc3[nH]c4ccccc4c3C2C1=O (configuration not stated) | - | . | . | .
N#C/C(=C(/O)CSc1nnc(Cc2cccs2)n1C1CCCCC1)c1nc2ccccc2[nH]1 | ? | - | - | .
CCOc1ccc(C(=O)Nc2ccccc2NC(C)=O)cc1OCC | - | . | . | .
COc1ccc(/C=N/OCC(=O)Nc2ccc3c(c2)OCO3)c(OC)c1 | - | . | . | .
Cn1cccc1C(=O)N1CCC2(CCN(Cc3nccs3)CC2)CC1 | - | - | . | .
COc1ccc(OC)c(-n2nnnc2SCC(=O)Nc2ccc3c(c2)OCCO3)c1 | 0.063µM | . | - | 0.1µM
Fc1cccc(Cl)c1/C=N\N=C1c2ccccc2-c2ccccc21 | -[13.5 µM] | - | . | .
COC(=O)c1ccc2c(=O)n(CCO)c(=S)[nH]c2c1 | - | - | ? | .
COC(=O)c1sccc1NC(=O)CSc1nnnn1-c1ccccc1C | 0.56µM | ? | - | 0.79µM
O=c1[nH]c(CN2CCN(c3ccccc3)CC2)nc2scc(-c3ccccc3)c12 | - | - | - | .
CCN(CC)C(=O)c1sc2nc(-c3cccs3)cc(-c3ccc(Cl)cc3)c2c1N | ? | 6.31µM | - | . | HPGD inh cf=10µM
COc1ccc(NCc2nnc(SCC(=O)Nc3ccc(OC)cc3)n2C)cc1 | - | . | . | .
COc1ccccc1-n1nnnc1SCC(=O)Nc1cc(C)on1 | 0.71µM | - | ? | 0.89µM
COc1cc([N+](=O)[O-])cc2sc(NC(=O)C(C)(C)C)nc12 | - | . | . | .
CCC1CCCCN1C(=O)CSc1nnc(-c2ccc(OC)cc2)o1 (configuration not stated) | ? | - | - | .
CC(/C=C/c1ccccc1)=N\NC(=O)c1cc(C)[nH]n1 | - | . | . | .
CCCC/C=C/C(NC(=O)OCc1ccccc1Cl)c1ccccc1 (configuration not stated) | - | ? | . | .
SMILES | ALDH1A1 inh-1 | HPGD inh | PNC inhibitor | ALDH1A1 inh-2 | others
CC(C)N(C)CCOC(=O)c1ccccc1Cl | - | - | - | .
O=C(OCC#CCSc1nnc(-c2cccc3ccccc23)o1)c1cccs1 | ? | ? | - | .
COc1ccc(-c2cc(C(F)(F)F)n3nc(C(=O)N4CCCCC4)cc3n2)cc1OC | - | 0.5µM | - | . | HPGD inh cf=0.28µM
Cc1ccc(NCCC(=O)c2cccc([N+](=O)[O-])c2)c(C)c1 | 0.13µM | - | -84 | 0.4µM
COc1ccccc1CN(CC(=O)NCc1ccc2c(c1)OCO2)C(=O)c1ccc2c(c1)OCCO2 | 0.079µM | - | - | 0.045µM
CCOC(=O)N1CCN(Cc2nc3c(c(=O)n(C)c(=O)n3C)n2CCC(C)C)CC1 | 0.22µM | - | ? | 0.18µM
O=C(COc1ccccc1)NCC(=O)Nc1cccc2ccccc12 | - | - | - | .
O=C(c1ccncc1)N1CCN(C(=O)c2ccncc2)CC1 | - | - | - | .
O=C(O)CSSCC(=O)O | -[13.5 µM] | - | . | .
CCOC(=O)N1CCN(Cc2nc3c(c(=O)n(C)c(=O)n3C)n2CCCc2ccccc2)CC1 | 0.63µM | - | - | 0.63µM
Cc1ccccc1-c1cncnc1N1CCNCC1 | - | - | . | .
CN(Cc1ccccc1)Cc1nc2c(c(=O)n(C)c(=O)n2C)n1CCCc1ccccc1 | 0.71µM | - | ? | 0.56µM
CC(C)(C)N(Cc1ccccc1)C(=O)COC(=O)c1cccc([N+](=O)[O-])c1 | - | . | . | .
